Assay results taken from PubChem BioAssay.
Unmarked numbers belong to inactive results. Activity calls are given as the source filed them. No stated cut-off is given here; in the data, active means fold change permeability below about 0.7 or above about 1.3; inactive means in between.

Assay: modulators of brain endothelial barrier permeability, primary screen, cell-based, FITC-avidin fluorescence, HTS (AID 1963498); further: test concentration not given here
Settings: actives lie on both sides

Which fold change permeability does the source give for `Nc1ccc2c3c(cccc13)C(=O)NC2=O` here?
The fold change permeability was 2.8 (active).

For `O=C(NCCO)c1cccc(-c2cc(Nc3ccc(OC(F)(F)F)cc3)ncn2)c1`, which fold change permeability is on record?
Its fold change permeability is 1.4 (active).

With `C[C@]12C=CC(=O)C=C1CC[C@@H]1C2=CC[C@]2(C)[C@@H](C(=O)CN3CCN(c4cc(N5CCCC5)nc(N5CCCC5)n4)CC3)CC[C@@H]12` as the compound, how does the fold change permeability read?
The fold change permeability was 1.4 (active).

Which fold change permeability does the source give for `C[C@H]1c2cccc(O)c2C(O)=C2C(=O)[C@]3(O)C(O)=C(C(N)=O)C(=O)[C@@H](N(C)C)[C@@H]3[C@@H](O)[C@@H]21` here?
The fold change permeability was 0.9.

With `CC1(C)SCCN(S(=O)(=O)c2ccc(OCC#CCO)cc2)[C@H]1C(=O)NO` as the compound, how does the fold change permeability read?
The fold change permeability was 1.1.

For `NCCS(=O)(=O)O`, which fold change permeability is on record?
Its fold change permeability is 0.8.

For `O=CN(O)CCCP(=O)(O)O`, which fold change permeability is on record?
The fold change permeability was 2.2 (active).

Which fold change permeability does the source give for `OC[C@H]1O[C@@H](n2cnc3c(N[C@H]4CCC[C@@H]4O)ncnc32)[C@H](O)[C@@H]1O` here?
The fold change permeability was 1.

Which fold change permeability does the source give for `O=C(O)CCC(C(=O)O)N1C(=O)c2ccccc2C1=O` (stereo unspecified) here?
The fold change permeability was 1.

With `CCn1cc(C(=O)O)c(=O)c2cc3c(cc21)OCO3` as the compound, how does the fold change permeability read?
Its fold change permeability is 1.

With `CC(C)(C)NCC(O)c1ccc(O)c(CO)c1` (stereo unspecified) as the compound, how does the fold change permeability read?
Its fold change permeability is 0.9.

With `CCOC(=O)C(C)(C)Oc1ccc(Cl)cc1` as the compound, how does the fold change permeability read?
The fold change permeability was 0.9.

With `COc1ccccc1N1CCN(CCCNc2c(C)c(=O)n(C)c(=O)n2C)CC1` as the compound, how does the fold change permeability read?
Its fold change permeability is 1.5 (active).

With `Nc1c(C(=O)Nc2c(F)cc(F)cc2Br)sc2nc3c(cc12)CCC3` as the compound, how does the fold change permeability read?
The fold change permeability was 0.9.

Which fold change permeability does the source give for `COc1nc(C)cnc1NS(=O)(=O)c1cccnc1-c1ccc(-c2nnco2)cc1` here?
Its fold change permeability is 1.4 (active).

Which fold change permeability does the source give for `C[C@@H](O[C@H]1OCCN(Cc2nn(P(=O)(O)O)c(=O)[nH]2)[C@H]1c1ccc(F)cc1)c1cc(C(F)(F)F)cc(C(F)(F)F)c1` here?
Its fold change permeability is 1.4 (active).
